Assay results reported in PubChem BioAssay AID1159580 (chemical genetic matrix, 2015).
Hit rate of the full screen: of about 5,500 compounds, about 2,000 (36%) were called active. Another 18% or so got no clear call; they are omitted. No stated cut-off is given here; in the data, active means normalized growth mostly below about 0.91 (no sharp cut-off); inconclusive means no clear call, values can overlap the other calls; inactive means mostly above about 0.92. This is one part of the list.

Assay: chemical genetic growth profiling, strain panel (AID 1159580);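 further: tested at 20 µM; growth read once vehicle control cultures reached saturation at 30 °C; 1 = growth at the plate median or of vehicle wells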
Conditions: S. cerevisiae deletion strains, growth OD

Measured: normalized growth

N#CCC(=O)Nc1ccccn1
inactive: locus YAL013W, strain DEP1, stronger effect = lower value 1.02 | locus YBR229C, strain ROT2, stronger effect = lower value 0.964 | locus YDL101C, strain DUN1, stronger effect = lower value 1.04 | locus YDR150W, strain NUM1, stronger effect = lower value 1.01 | locus YEL061C, strain CIN8, stronger effect = lower value 1.01 | locus YGR078C, strain PAC10, stronger effect = lower value 1.02 | locus YHR030C, strain SLT2, stronger effect = lower value 1.24 | locus YHR087W, strain rtc3, stronger effect = lower value 0.986 | locus YJR043C, strain POL32, stronger effect = lower value 1.01 | locus YJR075W, strain HOC1, stronger effect = lower value 1 | locus YKL190W, strain CNB1, stronger effect = lower value 1 | locus YLR039C, strain RIC1, stronger effect = lower value 1.01 | locus YLR058C, strain SHM2 (second series), stronger effect = lower value 0.995 | locus YLR085C, strain ARP6, stronger effect = lower value 1.06 | locus YLR262C, strain YPT6, stronger effect = lower value 0.989 | locus YML094W, strain GIM5, stronger effect = lower value 1.02 | locus YMR219W, strain ESC1, stronger effect = lower value 0.992 | locus YMR263W, strain SAP30, stronger effect = lower value 1.01 | locus YNL153C, strain GIM3, stronger effect = lower value 1.04 | locus YNL298W, strain CLA4 (second series), stronger effect = lower value 1.06 | locus YNL322C, strain KRE1, stronger effect = lower value 1.01 | locus YNR030W, strain Alg12, stronger effect = lower value 1.07 | locus YOL006C, strain TOP1, stronger effect = lower value 1.07 | locus YPL055C, strain LGE1, stronger effect = lower value 1.04 | locus YPL241C, strain CIN2, stronger effect = lower value 1.04 | locus YPR135W, strain CTF4, stronger effect = lower value 1.2
